This is a sample that favours compounds with a hit; in the whole collection about 4% have one here.
CF NFkB inh = inhibitors of PAF-induced NF-kB signaling, primary screen, cell-based, GFP fluorescence, uHTS; KKLEB NF-kB-GFP reporter, GFP fluorescence overnight; inhibition, % at 5 µM; 360,000 compounds, 0.86% hits; AID 588850, 2011;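 active = at least 50% inhibition at 5 µM, scaled per plate between neutral and stimulator controls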;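 note: PAF is a Pseudomonas aeruginosa culture filtrate used as stimulus; plate controls were PAF-stimulated DMSO wells for no effect and unstimulated DMSO wells for full effect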
TROY signal inh = inhibitors of TROY-driven NF-kB signaling, primary screen, Q293 LMP1-TROYcd cells, NF-kB luciferase, uHTS. inhibition, % at 10 µM. AID 1347056, 2019. Q293 LMP1-TROYcd NF-kB luciferase reporter, 4 h. 360,000 compounds, 0.98% hits;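 active = compounds whose plate-normalised and pattern-corrected inhibition of the luciferase reporter signal at the single screening dose is 50% or more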
Peg3 promoter = Peg3 promoter-driven luciferase inhibitors, primary screen, cell-based, HeLa, luciferase luminescence | AID 588405, 2011 | HeLa PEG-Prom luciferase reporter, overnight | 360,000 compounds, 1.7% hits | inhibition, % at 20 µM;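 active = inhibition of at least 50% at 20 µM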
KKLEB cytotox = cytotoxicity in KKLEB CF airway cells, primary screen, cytotoxicity control for CF NF-kB inhibitor project, cell-based, uHTS, fluorescence assay plates; KKLEB CF airway cells viability, ATPlite luminescence, overnight; stronger effect = lower value; cells stimulated with P. aeruginosa culture filtrate; 360,000 compounds, 0.36% hits; activity change (cytotoxicity), % at 5 µM;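 active = corrected activity change at or below -50% at 5 µM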
TWEAK-Fn14 inh = inhibitors of TWEAK-Fn14 signaling, primary screen, luciferase reporter cells, uHTS | TWEAK-stimulated Fn14 reporter cells, luciferase luminescence, 8 h | AID 1159606, 2016 | inhibition, % at 10 µM | 360,000 compounds, 2% hits; in the data active = inhibition above about 50%
HIF-2a inh = HIF-2a reporter inhibitors, primary screen, luminescence, 786-0 RCC cells; 786-0 RCC cells HIF-2a reporter, luciferase luminescence, overnight; inhibition, % at 18.8 µM; 360,000 compounds, 0.72% hits;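 active = inhibition of the luminescence signal of 40% or more relative to plate controls, in a single-dose primary screen at 18.75 µM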
Mdm2 MdmX conf = retested Mdm2-MdmX interaction blockers, confirmation, cell-based, luminescence, single concentration, set 2. inhibition, % at 8 µM. SaOS-2 split-luciferase Mdm2/MdmX complementation. 740 compounds, 99% hits. shares compounds with HIF-2a inh;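 active = mean inhibition of the luminescence signal across two replicates at or above 26 percent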
Target sequence (O15151 whole entry, looked up): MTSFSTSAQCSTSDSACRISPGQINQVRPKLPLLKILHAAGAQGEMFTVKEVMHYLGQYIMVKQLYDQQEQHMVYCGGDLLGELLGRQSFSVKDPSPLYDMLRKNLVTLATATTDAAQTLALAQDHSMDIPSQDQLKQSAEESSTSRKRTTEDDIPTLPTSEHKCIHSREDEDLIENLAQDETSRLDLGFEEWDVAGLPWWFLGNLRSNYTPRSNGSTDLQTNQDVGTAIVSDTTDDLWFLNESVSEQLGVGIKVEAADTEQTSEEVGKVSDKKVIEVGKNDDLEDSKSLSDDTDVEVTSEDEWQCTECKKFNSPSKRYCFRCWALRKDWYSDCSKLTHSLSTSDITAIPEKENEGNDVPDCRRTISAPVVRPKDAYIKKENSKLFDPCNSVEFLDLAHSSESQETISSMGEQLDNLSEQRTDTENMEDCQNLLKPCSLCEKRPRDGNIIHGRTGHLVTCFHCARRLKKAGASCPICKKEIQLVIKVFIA
Target sequence (Q00987 whole entry, looked up): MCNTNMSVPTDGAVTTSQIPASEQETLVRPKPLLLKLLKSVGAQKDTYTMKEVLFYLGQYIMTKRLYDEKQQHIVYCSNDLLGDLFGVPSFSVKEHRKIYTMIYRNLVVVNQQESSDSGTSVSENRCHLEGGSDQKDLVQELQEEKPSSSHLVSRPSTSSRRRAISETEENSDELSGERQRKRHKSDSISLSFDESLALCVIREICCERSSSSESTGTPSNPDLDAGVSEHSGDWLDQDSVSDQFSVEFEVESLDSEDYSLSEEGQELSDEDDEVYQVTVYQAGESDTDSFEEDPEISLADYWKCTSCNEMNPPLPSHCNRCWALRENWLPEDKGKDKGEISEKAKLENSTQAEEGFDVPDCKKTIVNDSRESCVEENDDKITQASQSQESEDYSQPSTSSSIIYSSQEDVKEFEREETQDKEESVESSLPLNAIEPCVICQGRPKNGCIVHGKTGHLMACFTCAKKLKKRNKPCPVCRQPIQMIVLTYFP
HIF-2a inh conf = HIF-2a reporter inhibitor retest, confirmation, luminescence, 786-0 RCC cells; shares compounds with HIF-2a inh; HIF-2a luciferase reporter luminescence, overnight; inhibition, % at 18.8 µM; 1,800 compounds, 56% hits;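 active = mean inhibition across four replicates of at least 40 percent at the single tested concentration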
HIF-1a counter = HIF-1a luciferase reporter signal reduction – MiaPaCa-2 cells, single concentration, counter-screen for HIF-2a inhibitor project, confirmation. AID 651589, 2012. inhibition, % at 18.8 µM. shares compounds with HIF-2a inh. 1,800 compounds, 72% hits. MiaPaCa-2 HIF-1a luciferase reporter, desferoxamine, overnight;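 active = mean inhibition of the reporter signal across four replicates at the single tested dose of 50% or more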
An asterisk follows results filed as active; / = no result given.

SMILES	CF NFkB inh	TROY signal inh	Peg3 promoter	KKLEB cytotox	TWEAK-Fn14 inh	HIF-2a inh	HIF-2a inh conf	HIF-1a counter	others
CCc1nc2ccc(C(=O)Nc3cc(-c4ccccc4)ccc3OC)cn2c1N(CCN(C)C)CC1CC1	-4	-8	98*	-20	-4	82*	9	101*
CCOC(=O)c1ccc(NC(=O)c2nc[nH]c2C(=O)NCC(=O)OC(C)(C)C)cc1	15	12	27	-15	-22	-9	/	/
CC(=O)Nc1ccc(-c2csc(NC(=O)C3CC(=O)N(c4ccc5c(c4)OCCO5)C3)n2)cc1 (stereo not given)	-3	39	5	-13	14	31	/	/
Nc1ncnc2c1ncn2[C@@H]1O[C@H](CNC(=O)[C@H](N)Cc2cscn2)[C@@H](O)[C@H]1O	4	0	1	-3	8	-1	/	/
COC(=O)c1c(C)[nH]c(C(=O)COc2ccc3ccc(=O)oc3c2)c1C	-16	7	32	8	9	6	/	/
COC(=O)C1=C(C)N(Cc2ccccc2)C(=NCc2cccc(C(F)(F)F)c2)N[C@H]1c1cccc(C(F)(F)F)c1	16	15	99*	-29	6	1	/	/	Mdm2 MdmX conf=102*
Cc1[nH]c(C)c(S(=O)(=O)N2CCN(c3ccccc3F)CC2)c1C(=O)N1CCCCC1	0	-15	-3	17	1	6	/	/
COCCCNC(=O)N1c2ccccc2Sc2ccccc21	5	12	6	2	9	12	/	/
O=C(N/N=C/c1ccc([N+](=O)[O-])o1)c1ccc2c(c1)OCO2	-5	-10	13	-2	-14	56*	52*	59*
CC(=O)Nc1ccc(SCCCC(=O)c2ccccc2)cc1	-14	-34	-258	2	19	-175	/	/
COC(=O)c1ccccc1-n1c(CCC(=O)O)ccc1-c1ccc(F)cc1	-2	-17	18	8	5	-10	/	/
Cc1ccc(NC(=O)CCC(=O)N/N=C/c2coc3ccccc3c2=O)cc1	11	36	24	-5	11	53*	-7	16
O=C(O)CCSCC(=O)c1ccc2c(c1)OCCO2	20	14	-24	2	23	57*	64*	45
CCOc1cccc(C(=O)Nc2cccc(C(C)=O)c2)c1	-2	-29	-98	2	-11	-104	/	/
O=C(O)CCCCCCCCCCC1CCC(O)C1O (stereo not given)	12	29	12	-6	44	54*	75*	52*
CCCCCCCCCCn1ccc(=N)cc1	40	48	46	-47	33	37	/	/	Mdm2 MdmX conf=98*
COc1ccc(CN2CCN(Cc3c[nH]c4ccccc34)CC2)cc1OC	2	9	-21	5	3	20	/	/
Cc1ccc(S(=O)(=O)N2C3CC(c4ccccc4)N(S(=O)(=O)c4ccccc4Cl)CC3C(=O)C[C@H]2c2ccccc2)cc1 (stereo not given in full)	/	/	/	/	/	9	/	/
CC(=O)CC1OC(=O)C(Br)=C1NCc1ccccc1 (stereo not given)	9	15	104*	-10	37	42*	17	76*
COc1ccc(Oc2c(Cl)cnn(-c3ccc(Cl)c(Cl)c3)c2=O)cc1	-20	7	65*	3	2	84*	8	104*
CN(C)c1ccc(C=c2c3cc(O)ccc3n3c2cc(-c2ccccc2)[n+]3C)cc1	-71	27	46	-8	40	-73	/	/
O=[N+]([O-])c1cc(S(=O)(=O)C(F)(F)F)ccc1Sc1nc2ccccc2[nH]1	50*	24	104*	-24	42	93*	69*	106*
CCCS(=O)(=O)NC(=O)C1(C)CCCN(C(=O)c2cc(OC)ccc2Br)C1 (stereo not given)	6	0	-2	6	6	11	/	/
COc1ccc(CN(C)C(=O)CCN=C2NS(=O)(=O)c3ccccc32)c(OC)c1	15	3	19	-5	12	8	/	/
CCCCCN=C(N)N/N=C/c1c[nH]c2ccc(OC)cc12	25	12	95*	-24	-15	98*	35	100*
SMILES	CF NFkB inh	TROY signal inh	Peg3 promoter	KKLEB cytotox	TWEAK-Fn14 inh	HIF-2a inh	HIF-2a inh conf	HIF-1a counter	others
CCCC/C=C1\CCc2c([nH]c3ccccc23)C1=O	-37	-56	-179	-9	-41	-240	/	/
O=c1nc(Oc2ccccc2)nc2ncccn12	-3	5	-13	-14	-4	0	/	/
Cc1c(/C(O)=C2/C(=O)C(=O)N(CCN3CCOCC3)C2c2ccccn2)cnn1-c1ccccc1 (stereo not given)	-1	85*	33	-3	92*	73*	40*	59*
CCOC(=O)c1nnc(-c2cccs2)nc1Oc1ccc(Cl)cc1	-6	-11	27	0	4	42*	24	17
CC[C@@]1(C(=O)OC)N[C@H](CN(C)S(=O)(=O)c2ccc(-c3ccccc3)cc2)[C@@H]2C(=O)N(Cc3ccccc3)C(=O)[C@@H]21	-4	-8	-8	0	-19	0	/	/	Mdm2 MdmX conf=90*
O=C(CN1CCCc2ccccc21)N/N=C/c1c(O)ccc2ccccc12	5	33	-23	-3	40	-30	/	/	Mdm2 MdmX conf=97*
Cc1ccc(-n2c(O)c(C=Nc3ccccc3-c3n[nH]c(=S)[nH]c3=O)c3ccccc3c2=O)c(C)c1	2	37	17	-14	36	43*	15	85*
Nc1ccc(C2(c3ccc(N)cc3)c3ccccc3C(=O)c3ccccc32)cc1	21	23	44	1	16	42*	33	55*
O=C(Cc1ccccc1)Nc1ccc2[nH]ncc2c1	14	6	-20	-3	11	-27	/	/
CC(=O)OC1CC2C(C)(C)C(=O)C=CC2(C)C2CCC3(C)C(c4ccoc4)OC(=O)C4OC43C12C (stereo not given)	33	38	45	0	22	45*	42*	59*

Source: PubChem
